Laboratory results reported in the supplement of paper PMC10849652.
About 8,800 targets were measured; listed, in parts, are those with a hit and a random draw of the rest. About 0.5% of all pairs of compound and target were hits. Values without a mark were called inactive.

Experiments:
Assay in all cases: log2 fold change, soluble protein after heating vs DMSO (PISA); higher = thermal stabilisation; K562 lysate, 10 uM; active = over 0.2 and 3.5 SD of the protein, either way, in both replicates (recomputed)
ibrutinib = compound: C=CC(=O)N1CCC[C@@H](n2nc(-c3ccc(Oc4ccccc4)cc3)c3c(N)ncnc32)C1 [ibrutinib]
Outline: (§1)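 Pellets of K562 cells were dounce-homogenised in PBS pH 7.4 with 1 mM MgCl2, and the crude extract was held at 1 mg/mL protein for a 30 min treatment with 10 μM compound. Aliquots were heated for 3 min over 48°C-58°C and pooled before NP-40 was added to 0.5% at 4°C. The supernatant from 21,000xg for 90 min was quantified by TMTpro 16plex LC-MS/MS with channel sums equalised. Values are reported from duplicates as log-two fold change in thermal stability relative to solvent controls.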

[1] = compound: CC(=O)c1cnc2ccc(-c3cc(Cl)c(O)c(Cl)c3)nc2c1N[C@H]1CC[C@H](CN(C)C)CC1
Outline: as §1

ralimetinib = compound: CC(C)(C)Cn1c(N)nc2ccc(-c3[nH]c(C(C)(C)C)nc3-c3ccc(F)cc3)nc21 [ralimetinib]
Outline: as §1

[2] = compound: CC(C)(O)CC(=O)NCCn1ccc2ncnc(Nc3ccc(Oc4cccc(C(F)(F)F)c4)c(Cl)c3)c21
Outline: as §1

[3] = compound: CC(C)C1=C2N=C(C=C(N2N=C1)NCC3=CC=CC=C3)NCCCCCCN
Outline: as §1

[4] = compound: CC1=C(C(CC(=O)N1)C2=CC=C(C=C2)C(F)(F)F)C(=O)NC3=C(C=C4C(=C3)C=NN4)F
Outline: as §1

[5] = compound: CC1=C(C2=C(C=C1)C(=O)C3=CC=CC=C3N2CCCN)C
Outline: as §1

[6] = compound: CC1=C(C=C(C=C1)NC(=O)C2=CC(=CC=C2)C(C)(C)C#N)NC3=CC4=C(C=C3)N=CN(C4=O)C
Outline: as §1

[7] = compound: CC1=C(C=C(C=C1)NC(=O)C2=CC(=CC=C2)N(C)C)NC(=O)C3=CC=C(C=C3)O
Outline: as §1

[8] = compound: CC1=CC=C(C=C1)SC2=C3C=C(SC3=CN=C2)C(=O)N
Outline: as §1

vemurafenib = compound: CCCS(=O)(=O)Nc1ccc(F)c(C(=O)c2c[nH]c3ncc(-c4ccc(Cl)cc4)cc23)c1F [vemurafenib]
Outline: as §1

[9] = compound: CCCS(=O)(=O)Nc1ccc(F)c(C(=O)c2c[nH]c3ncc(Cl)cc23)c1F
Outline: as §1

barasertib = compound: CCN(CCCOc1ccc2c(Nc3cc(CC(=O)Nc4cccc(F)c4)[nH]n3)ncnc2c1)CCOP(=O)(O)O [barasertib]
Outline: as §1

[10] = compound: CC[C@@H]1C(=O)N(C)c2cnc(Nc3ccc(C(=O)NC4CCN(C)CC4)cc3OC)nc2N1C1CCCC1
Outline: as §1

volasertib = compound: CC[C@@H]1C(=O)N(C)c2cnc(Nc3ccc(C(=O)N[C@H]4CC[C@H](N5CCN(CC6CC6)CC5)CC4)cc3OC)nc2N1C(C)C [volasertib]
Outline: as §1

[11] = compound: CCn1c(C(=O)N(C2CC2)C2CC2)cc2c3c(ncn3C)c(Nc3cc(C)n(C)n3)nc21
Outline: as §1

[12] = compound: CCn1cc(-c2ccnc3[nH]c(-c4cccc(CN(C)C)c4)cc23)c(-c2ccc(NC(=O)N(C)C)cc2)n1
Outline: as §1

[13] = compound: CN1CCC(CNc2ccc3ncc(-c4cccc(OC(F)(F)F)c4)n3n2)CC1
Outline: as §1

saracatinib = compound: CN1CCN(CCOc2cc(OC3CCOCC3)c3c(Nc4c(Cl)ccc5c4OCO5)ncnc3c2)CC1 [saracatinib]
Outline: as §1

sotrastaurin = compound: CN1CCN(c2nc(C3=C(c4c[nH]c5ccccc45)C(=O)NC3=O)c3ccccc3n2)CC1 [sotrastaurin]
Outline: as §1

Chain of UniProt P62256 (P62256 whole entry, looked up): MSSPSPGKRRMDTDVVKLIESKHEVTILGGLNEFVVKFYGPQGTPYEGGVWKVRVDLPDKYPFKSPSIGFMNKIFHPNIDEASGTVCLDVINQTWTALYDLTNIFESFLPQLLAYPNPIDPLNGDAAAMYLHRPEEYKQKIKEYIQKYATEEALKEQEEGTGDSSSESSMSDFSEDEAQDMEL
Chain of UniProt Q9H4B7 (Q9H4B7 whole entry, looked up): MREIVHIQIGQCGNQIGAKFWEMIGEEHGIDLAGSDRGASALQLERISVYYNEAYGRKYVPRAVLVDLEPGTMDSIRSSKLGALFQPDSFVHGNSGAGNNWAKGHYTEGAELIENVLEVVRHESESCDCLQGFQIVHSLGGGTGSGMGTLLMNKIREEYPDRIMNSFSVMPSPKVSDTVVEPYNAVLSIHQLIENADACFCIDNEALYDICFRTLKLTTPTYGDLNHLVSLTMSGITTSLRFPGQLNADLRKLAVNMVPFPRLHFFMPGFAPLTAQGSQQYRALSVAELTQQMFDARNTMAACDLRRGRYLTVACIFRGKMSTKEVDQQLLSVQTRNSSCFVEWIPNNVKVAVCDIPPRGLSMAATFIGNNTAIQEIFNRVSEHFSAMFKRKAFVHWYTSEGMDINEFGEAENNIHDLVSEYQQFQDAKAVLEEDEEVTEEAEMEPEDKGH
Chain of UniProt Q13595 (Q13595 whole entry, looked up): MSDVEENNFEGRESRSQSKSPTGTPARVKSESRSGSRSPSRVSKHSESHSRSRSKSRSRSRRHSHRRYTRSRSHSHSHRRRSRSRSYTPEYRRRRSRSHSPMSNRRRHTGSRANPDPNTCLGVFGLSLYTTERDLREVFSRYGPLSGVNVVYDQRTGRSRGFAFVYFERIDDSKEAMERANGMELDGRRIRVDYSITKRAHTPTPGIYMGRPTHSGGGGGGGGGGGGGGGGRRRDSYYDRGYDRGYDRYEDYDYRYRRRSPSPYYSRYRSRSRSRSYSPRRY
Chain of UniProt Q9Y5K5 (Q9Y5K5 whole entry, looked up): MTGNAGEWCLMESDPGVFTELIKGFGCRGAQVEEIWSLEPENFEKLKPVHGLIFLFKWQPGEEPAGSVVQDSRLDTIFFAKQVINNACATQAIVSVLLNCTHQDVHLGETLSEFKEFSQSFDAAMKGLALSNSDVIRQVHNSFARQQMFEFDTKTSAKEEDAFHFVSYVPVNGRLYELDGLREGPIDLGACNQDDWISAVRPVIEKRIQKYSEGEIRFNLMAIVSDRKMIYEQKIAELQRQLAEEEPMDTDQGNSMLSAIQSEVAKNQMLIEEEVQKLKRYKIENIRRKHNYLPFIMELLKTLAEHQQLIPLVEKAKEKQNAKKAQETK
Chain of UniProt Q14139 (Q14139 whole entry, looked up): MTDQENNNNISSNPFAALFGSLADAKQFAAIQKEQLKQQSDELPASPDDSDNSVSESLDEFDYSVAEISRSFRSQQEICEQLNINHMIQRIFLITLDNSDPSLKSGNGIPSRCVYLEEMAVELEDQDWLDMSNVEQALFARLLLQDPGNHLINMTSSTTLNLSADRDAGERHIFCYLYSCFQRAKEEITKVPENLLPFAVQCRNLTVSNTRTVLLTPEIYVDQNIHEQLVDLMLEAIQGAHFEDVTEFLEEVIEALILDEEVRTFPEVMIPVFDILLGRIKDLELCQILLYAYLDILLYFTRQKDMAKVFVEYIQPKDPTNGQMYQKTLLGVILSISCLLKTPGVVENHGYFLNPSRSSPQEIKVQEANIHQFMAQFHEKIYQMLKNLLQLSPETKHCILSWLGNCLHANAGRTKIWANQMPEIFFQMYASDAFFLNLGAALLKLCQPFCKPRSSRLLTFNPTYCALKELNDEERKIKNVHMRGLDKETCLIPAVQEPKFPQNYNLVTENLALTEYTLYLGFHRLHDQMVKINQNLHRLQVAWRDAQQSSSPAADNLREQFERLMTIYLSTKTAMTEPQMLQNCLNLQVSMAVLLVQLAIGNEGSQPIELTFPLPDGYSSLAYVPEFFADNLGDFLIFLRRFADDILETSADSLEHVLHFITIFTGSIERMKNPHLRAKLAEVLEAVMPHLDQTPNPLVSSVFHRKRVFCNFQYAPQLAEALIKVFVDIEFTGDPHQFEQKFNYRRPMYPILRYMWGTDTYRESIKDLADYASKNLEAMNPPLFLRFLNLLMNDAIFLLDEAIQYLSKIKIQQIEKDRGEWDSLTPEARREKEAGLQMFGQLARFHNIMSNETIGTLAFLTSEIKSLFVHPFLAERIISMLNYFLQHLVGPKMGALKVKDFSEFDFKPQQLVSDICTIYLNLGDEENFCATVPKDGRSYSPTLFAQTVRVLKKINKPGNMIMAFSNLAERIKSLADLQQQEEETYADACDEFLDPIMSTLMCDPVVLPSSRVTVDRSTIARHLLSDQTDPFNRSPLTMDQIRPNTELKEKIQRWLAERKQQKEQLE
Chain of UniProt Q9NZI7 (Q9NZI7 whole entry, looked up): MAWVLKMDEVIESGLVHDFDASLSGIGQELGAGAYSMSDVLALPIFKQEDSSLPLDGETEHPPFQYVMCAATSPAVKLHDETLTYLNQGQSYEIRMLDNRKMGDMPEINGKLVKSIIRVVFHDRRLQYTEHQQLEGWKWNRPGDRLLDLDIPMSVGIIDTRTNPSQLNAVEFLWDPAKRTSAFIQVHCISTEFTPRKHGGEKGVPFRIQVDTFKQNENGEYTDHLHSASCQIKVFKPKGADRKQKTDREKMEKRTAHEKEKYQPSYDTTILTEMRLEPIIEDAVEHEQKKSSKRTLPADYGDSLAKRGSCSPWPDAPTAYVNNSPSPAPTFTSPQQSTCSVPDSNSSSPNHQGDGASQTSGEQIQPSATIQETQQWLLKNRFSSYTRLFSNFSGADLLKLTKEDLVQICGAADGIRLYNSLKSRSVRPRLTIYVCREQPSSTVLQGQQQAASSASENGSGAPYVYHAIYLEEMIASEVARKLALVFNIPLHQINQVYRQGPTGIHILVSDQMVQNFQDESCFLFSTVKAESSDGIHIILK
Chain of UniProt Q9ULW0 (Q9ULW0 whole entry, looked up): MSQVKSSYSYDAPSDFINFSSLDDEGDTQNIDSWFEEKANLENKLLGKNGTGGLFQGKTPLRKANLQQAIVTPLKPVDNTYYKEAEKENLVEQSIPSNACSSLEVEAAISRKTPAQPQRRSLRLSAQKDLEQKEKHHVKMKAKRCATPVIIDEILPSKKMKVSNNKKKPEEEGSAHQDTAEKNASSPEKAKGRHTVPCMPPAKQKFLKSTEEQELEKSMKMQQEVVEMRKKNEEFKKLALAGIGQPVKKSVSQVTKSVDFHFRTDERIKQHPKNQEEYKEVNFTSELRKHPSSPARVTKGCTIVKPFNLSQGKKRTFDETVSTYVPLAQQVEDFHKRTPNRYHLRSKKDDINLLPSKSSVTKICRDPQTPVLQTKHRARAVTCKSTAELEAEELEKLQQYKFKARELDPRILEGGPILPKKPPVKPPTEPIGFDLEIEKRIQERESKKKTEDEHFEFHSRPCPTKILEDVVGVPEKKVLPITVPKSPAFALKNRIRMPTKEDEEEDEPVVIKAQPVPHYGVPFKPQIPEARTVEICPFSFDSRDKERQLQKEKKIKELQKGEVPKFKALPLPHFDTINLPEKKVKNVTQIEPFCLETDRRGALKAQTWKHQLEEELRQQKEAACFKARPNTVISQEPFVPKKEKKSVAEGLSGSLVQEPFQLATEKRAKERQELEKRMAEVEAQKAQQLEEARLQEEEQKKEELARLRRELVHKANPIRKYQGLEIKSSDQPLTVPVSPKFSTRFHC
Chain of UniProt Q9UNY4 (Q9UNY4 whole entry, looked up): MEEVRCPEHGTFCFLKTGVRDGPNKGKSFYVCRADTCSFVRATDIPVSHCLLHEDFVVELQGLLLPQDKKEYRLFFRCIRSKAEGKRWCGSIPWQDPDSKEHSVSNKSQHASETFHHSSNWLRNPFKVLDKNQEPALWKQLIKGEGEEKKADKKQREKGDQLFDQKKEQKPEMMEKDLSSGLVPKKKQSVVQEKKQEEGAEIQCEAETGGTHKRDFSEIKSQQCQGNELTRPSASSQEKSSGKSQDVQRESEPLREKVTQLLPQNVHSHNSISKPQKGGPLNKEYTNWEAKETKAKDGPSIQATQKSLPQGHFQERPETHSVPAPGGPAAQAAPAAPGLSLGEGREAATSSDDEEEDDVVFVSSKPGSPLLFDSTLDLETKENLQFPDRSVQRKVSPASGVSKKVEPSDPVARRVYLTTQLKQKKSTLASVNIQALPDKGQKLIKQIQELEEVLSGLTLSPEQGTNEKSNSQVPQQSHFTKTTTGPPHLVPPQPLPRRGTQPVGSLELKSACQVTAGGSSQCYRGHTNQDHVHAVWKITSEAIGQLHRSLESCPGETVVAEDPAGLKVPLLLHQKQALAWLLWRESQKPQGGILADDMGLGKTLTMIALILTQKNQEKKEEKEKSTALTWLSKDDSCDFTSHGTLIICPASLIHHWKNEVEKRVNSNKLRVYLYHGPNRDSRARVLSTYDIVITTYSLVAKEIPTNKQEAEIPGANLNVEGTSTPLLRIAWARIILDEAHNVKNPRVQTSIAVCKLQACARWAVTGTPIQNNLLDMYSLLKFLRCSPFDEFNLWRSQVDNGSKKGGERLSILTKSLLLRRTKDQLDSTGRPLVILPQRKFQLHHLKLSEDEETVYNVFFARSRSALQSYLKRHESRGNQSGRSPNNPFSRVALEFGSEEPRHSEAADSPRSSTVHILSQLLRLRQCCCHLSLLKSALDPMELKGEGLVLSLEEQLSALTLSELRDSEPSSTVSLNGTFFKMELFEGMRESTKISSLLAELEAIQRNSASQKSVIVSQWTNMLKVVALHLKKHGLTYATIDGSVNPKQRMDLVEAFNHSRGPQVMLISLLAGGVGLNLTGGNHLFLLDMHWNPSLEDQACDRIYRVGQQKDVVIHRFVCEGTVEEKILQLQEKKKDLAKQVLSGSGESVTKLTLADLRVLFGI
Chain of UniProt O75865 (O75865 whole entry, looked up): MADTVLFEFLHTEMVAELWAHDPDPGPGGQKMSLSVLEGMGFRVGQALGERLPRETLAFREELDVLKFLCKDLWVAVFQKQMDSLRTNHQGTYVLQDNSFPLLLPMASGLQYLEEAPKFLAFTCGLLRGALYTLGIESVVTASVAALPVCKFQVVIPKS

Row | Target | log2 fold change (ibrutinib) | log2 fold change [1] | log2 fold change (ralimetinib) | log2 fold change [2] | log2 fold change [3] | log2 fold change [4] | log2 fold change [5] | log2 fold change [6] | log2 fold change [7] | log2 fold change [8] | log2 fold change (vemurafenib) | log2 fold change [9] | log2 fold change (barasertib) | log2 fold change [10] | log2 fold change (volasertib) | log2 fold change [11] | log2 fold change [12] | log2 fold change [13] | log2 fold change (saracatinib) | log2 fold change (sotrastaurin)
1 | TTF2 (UniProt Q9UNY4) | 0.003 | -0.121 | 0.035 | -0.006 | -0.02 | 0.037 | -0.084 | -0.058 | -0.018 | -0.115 | 0.008 | 0.037 | 0.027 | -0.028 | 0.022 | 0.003 | -0.003 | -0.026 | 0.025 | 0.024
2 | UBE2H (UniProt P62256) | 0.032 | 0.026 | -0.033 | -0.002 | -0.004 | 0.064 | 0.022 | 0.005 | 0.026 | -0.027 | -0.032 | -0.013 | -0.006 | 0.011 | 0.004 | -0.055 | 0.166 | -0.227 (active) | -0.056 | -0.02
3 | UBE3B (UniProt Q7Z3V4) | 0.041 | 0.019 | 0.02 | -0.074 | -0.112 | 0.068 | 0 | -0.004 | -0.022 | 0.023 | 0.102 | -0.052 | 0.175 | 0.016 | -0.044 | 0.029 | -0.099 | -0.132 | -0.069 | 0.055
4 | TRAPPC6A isoform 2 (UniProt O75865) | -0.023 | -0.011 | -0.027 | -0.037 | -0.031 | -0.052 | 0.012 | 0.008 | 0.004 | -0.062 | -0.144 | 0.027 | -0.001 | -0.288 (active) | -0.035 | -0.072 | -0.228 | -0.096 | 0.001 | -0.042
5 | UBE4A isoform 2 (UniProt Q14139) | -0.025 | 0.018 | 0.038 | -0.038 | -0.023 | 0.03 | 0.019 | -0.009 | 0.034 | -0.009 | -0.008 | -0.001 | -0.009 | 0.003 | -0.053 | 0.031 | -0.03 | -0.081 | 0.011 | 0.025
6 | TPX2 (UniProt Q9ULW0) | 0.024 | -0.01 | 0.003 | -0.006 | 0.036 | -0.005 | -0.008 | 0.062 | 0.001 | -0.01 | -0.006 | -0.013 | -0.036 | 0.093 | 0.012 | -0.035 | 0.04 | -0.007 | 0.03 | -0.016
7 | UBE3C (UniProt Q15386) | -0.011 | 0.024 | 0.012 | -0.028 | -0.011 | 0.005 | 0.04 | -0.021 | 0.021 | 0.01 | -0.001 | 0.006 | 0.016 | -0.021 | -0.073 | 0.086 | -0.075 | 0.002 | 0.04 | 0.03
8 | UBP1 (UniProt Q9NZI7) | -0.006 | 0.056 | 0.024 | -0.004 | 0.048 | -0.028 | 0.047 | 0.03 | -0.037 | 0.004 | -0.014 | 0.117 | 0.008 | 0.01 | -0.017 | 0.007 | 0.228 (active) | -0.24 | -0.008 | -0.063
9 | TRA2A (UniProt Q13595) | 0.127 | -0.018 | -0.079 | -0.013 | 0.21 | -0.027 | 0.039 | 0.056 | 0.019 | -0.007 | -0.197 | -0.033 | -0.194 | -0.037 | -0.052 | 0.073 | -0.023 | 0.07 | 0.074 | 0
10 | UCHL5 isoform 3 (UniProt Q9Y5K5) | 0 | -0.001 | 0.01 | -0.008 | 0.015 | 0.014 | 0.011 | -0.029 | 0.004 | 0.012 | 0.013 | 0.016 | -0.001 | -0.019 | -0.017 | 0.014 | 0.164 | -0.06 | -0.012 | -0.005
11 | TTK (UniProt P33981) | 0.008 | 0.111 | 0.025 | -0.036 | 0.001 | 0.018 | -0.008 | -0.011 | 0.017 | 0.013 | -0.009 | 0.02 | 0.06 | 0.089 | -0.026 | -0.048 | -0.018 | 0.01 | -0.037 | 0.072
12 | TUBB1 (UniProt Q9H4B7) | -0.005 | -0.01 | -0.003 | -0.007 | 0 | 0.049 | 0.028 | -0.036 | 0.002 | 0.012 | -0.039 | 0.011 | 0.002 | -0.025 | -0.087 | 0.034 | 0.15 | -0.025 | -0.002 | -0.045
